Only some compounds are listed: those with a hit (about 0.44% of all), similar ones and a draw of the others.
Hsp90 Hop PPI = changes Hsp90-Hop TPR2A binding signal, up or down. AlphaScreen TPR2A-His6 binding biotin-Hsp90 C-terminal peptide. Potency, µM (titrated, usually from 57 µM), inactives show top-dose activity change, negative = inhibition. actives 0.44% (n = 71,000); active means well fitted curve in either direction with a large enough effect; inconclusive means small, poorly fitted or top-dose-only effect, or another doubt; further: potency means the concentration at half of the fitted maximal effect; on the % scale 0 is the no-effect control and ±100 the full control effect
HBB splice mod = hemoglobin beta splicing modulation | HBB splicing reporter cell assay, activation; EGFP reporter with mutant IVS2-654 intron; response scale: normalised to 500 nM splice-correcting PNA | Potency, µM (highest dose often 46.1 µM), for inactives: top-dose activation, hits mostly activators | actives 0.06% (n = 65,000) | AID 925; further: potency means the concentration at half of the fitted maximal effect; 0% is about no effect
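HeLa cells stably expressing EGFP interrupted by mutant beta-globin intron 2 (IVS2-654), 500/well in 2% FCS. Treated with compound for 2 days at 37C. Splicing correction scored as total well GFP intensity (488 nm excitation, 500-520 nm emission); 500 nM antisense PNA served as control.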
USP2a inhib = inhibitors of human ubiquitin-specific protease USP2a | Potency, µM (titrated, usually from 38.3 µM), for inactives: at the highest dose activity change, negative = inhibition, usual class: inhibitors | O75604 | AID 927 | USP2a enzymatic assay, qHTS inhibition | actives 0.1% (n = 60,000); further: potency means the concentration at half of the fitted maximal effect; nearly all actives have a fitted effect of over 60% in size
Target sequence (O75604 whole entry, looked up): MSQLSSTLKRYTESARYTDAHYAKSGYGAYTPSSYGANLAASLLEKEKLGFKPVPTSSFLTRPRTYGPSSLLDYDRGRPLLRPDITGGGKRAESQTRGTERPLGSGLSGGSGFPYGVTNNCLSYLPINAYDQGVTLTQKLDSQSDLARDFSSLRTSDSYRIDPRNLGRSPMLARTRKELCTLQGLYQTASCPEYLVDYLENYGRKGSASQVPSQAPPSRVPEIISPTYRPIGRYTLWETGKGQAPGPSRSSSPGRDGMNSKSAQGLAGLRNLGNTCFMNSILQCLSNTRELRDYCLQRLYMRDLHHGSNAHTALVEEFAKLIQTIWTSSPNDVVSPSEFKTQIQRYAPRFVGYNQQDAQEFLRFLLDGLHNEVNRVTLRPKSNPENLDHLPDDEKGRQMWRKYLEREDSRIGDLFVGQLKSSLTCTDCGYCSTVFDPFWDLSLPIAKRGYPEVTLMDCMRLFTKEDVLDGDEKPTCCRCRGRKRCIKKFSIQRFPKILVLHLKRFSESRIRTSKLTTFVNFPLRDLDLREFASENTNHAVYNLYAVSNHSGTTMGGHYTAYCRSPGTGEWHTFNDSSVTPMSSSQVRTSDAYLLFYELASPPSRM
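Inhibition is measured in a cell-free coupled assay with 20 nM USP2 core, 20 nM Ub-PLA2 and 20 uM NBD C6-HPC, 2.5 h incubation. Activity normalized to NEM control.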
Ub-GFP proteasome = proteasome inhibitors stabilizing ubiquitin-GFP reporter | Ubiquitin-GFP reporter cells, proteasome inhibition, GFP fluorescence; response scale: untreated = 0%, 10 µM MG-132 = 100% | Potency, µM (highest dose often 45.9 µM), for the others: at the highest dose activation (GFP accumulation), hits mostly activators | 67,000 tested, under 10 active | AID 526; active means well fitted activation curve with a large enough effect, not every such curve was filed as active; inconclusive means small, poorly fitted or top-dose-only effect, or another doubt; inactive means no such curve, though single readings can be large or run the other way; further: potency means the concentration at half of the fitted maximal effect
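Proteasome block read as GFP accumulation: ubiquitin(G76V)-GFP U2OS cells exposed to compound (2.9 nM–46 uM) for 4 hr at 37 C. Normalization used untreated cells as 0% and 10 uM MG-132 as 100%; concentration-response curves fitted.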
Epigenetic mod = epigenetic GFP locus derepression in mouse cells. mouse C127i GFP locus derepression, cytometry, 30 h. Potency, µM (doses to about 46.1 µM), for the others: at the highest dose GFP derepression (activation). actives 0.09% (n = 68,000); further: % of control where 0% means no effect
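Derepression screen: silenced CMV-GFP reporter in murine C127i cells, 30 h compound incubation at 37 C, washed cells imaged by laser-scanning cytometer to enumerate GFP-expressing objects of 20 to 120 um.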
Starred values were filed as active, the others as inactive; u = inconclusive; x = not tested or not shown; ! = not confirmed by another sample; [ ] = another dose, or the depositor's remark. Unless noted, the call rests on the fitted dose curve; in most records, active means well fitted curve in the direction sought with a large enough effect; inconclusive means small, poorly fitted or top-dose-only effect, or another doubt; inactive means no such curve, though single readings can be large; an effect the other way counts as inactive or inconclusive.

SMILES	Hsp90 Hop PPI	HBB splice mod	USP2a inhib	Ub-GFP proteasome	Epigenetic mod
CCCCc1nc2c(c3c1CC(C)OC3)CN(CCC(C)C)CC2 (stereo unspecified)	x	0.2%[9.22 µM]	x	x	x
CNc1oc(Cc2cccc3ccccc23)nc1C#N	-11.5%	3.5%	-2.3%	13.3%	-2.6%
CC(=O)[C@@]1(O)Cc2c(O)c3c(c(O)c2[C@H](O[C@H]2C[C@H](N)[C@H](O)[C@H](C)O2)C1)C(=O)c1ccccc1C3=O	u	12.6µM*	23.6%	-11.3%	12.6µM*
CN1C[C@H](C(=O)N[C@]2(C)O[C@@]3(O)[C@H]4CCCN4C(=O)[C@@H](Cc4ccccc4)N3C2=O)C[C@H]2c3cccc4[nH]cc(c34)C[C@@H]21	-4.2%	x	x	1.1%	7.0%[9.22 µM]
Nc1ccc(-c2nc3ccccc3[nH]2)cc1	1.4%	-0.3%	x	1.1%	x
CN1[C@@H]2CC(OC(=O)[C@@H](CO)c3ccccc3)C[C@H]1[C@H]1O[C@H]12 (stereo partly specified)	0.0%	0.0%	0.5%	9.9%	-1.1%
COc1ccc(Oc2ncc3nc(-c4cn(C)c5ccccc45)c(=O)n(CCC#N)c3n2)cc1	5.01µM*	-0.6%	122.0%	0.0%	-2.2%[9.22 µM]
N#CC(C(=O)NCc1ccccc1)c1nc2ccccc2nc1N1CCCC1 (stereo unspecified)	0.3%	10µM*	7.8%	12.4%	u
CN1CCc2c(cc(O)c(O)c2Cl)[C@H](c2cccc(Cl)c2)C1	12.6µM*	0.8%	18.5%	-2.0%	-1.1%
c1ccc(/N=C2\N=C(Nc3ccccn3)c3ccccc32)nc1	-21.4%	-0.4%[57.5 µM]	3.2%	-2.0%	12.6µM*
O=c1oc2c3c4c(cc2cc1-c1nc2ccccc2[nH]1)CCCN4CCC3	8.4%	0.794µM*	77.5%	12.9%	0.9%
Nc1ccc(-c2nc3ccc(-c4nc5ccc(N)cc5[nH]4)cc3[nH]2)cc1	x	x	25.1µM*	x	x
CC(C)[C@@H](OCc1ccccc1)[C@H](C)/C=N\O[C@@H](C)c1cn([C@@H]2COC[C@@H]2O)nn1	x	3.1%[9.22 µM]	x	x	x
N#CC(C(=O)NCCc1ccccc1)c1nc2ccccc2nc1N1CCCCC1 (stereo unspecified)	u	-0.3%	8.3%	-3.7%	-1.3%
Cc1cccc2cccnc12	-3.5%	0.2%	x	x	x
CC(=O)OCC(=O)[C@@]1(O)CC[C@@H]2[C@@H]3CCC4=CC(=O)CC[C@@]4(C)[C@H]3C(=O)C[C@]21C	-3.1%	-1.3%	x	-5.4%	0.0%
Cc1cc(C)n(-c2nc(NC(C)(C)C)nc(NC(C)(C)C)n2)n1	-2.3%	-0.7%[9.22 µM]	2.4%	0.5%	12.6µM*
CC(C)[C@@H](CC(=O)N[C@@H]1CCNC[C@H]1C(=O)N[C@H](CC(=O)N[C@@H](CCC(=O)O)CC(=O)O)Cc1c[nH]c2ccccc12)NC(=O)C[C@H](CO)NC(=O)[C@@H]1CNCC[C@H]1N	31.6µM*	-0.9%	x	x	x
Cc1ccc(C2NC(=O)c3c(sc4c3CCN(C)C4)N2)s1 (stereo unspecified)	-10.7%	2.5%[1.84 µM]	22.6%	-7.1%	0.0%
CCOC(=O)c1c(C)[nH]c(C)c1-c1ccccc1OC	-5.0%	2.0%[0.369 µM]	9.7%	-4.1%	0.0%
Cc1cc(-c2ccc(N=Nc3ccc4c(S(=O)(=O)O)cc(S(=O)(=O)O)c(N)c4c3O)c(C)c2)ccc1N=Nc1ccc2c(S(=O)(=O)O)cc(S(=O)(=O)O)c(N)c2c1O	3.98µM*	x	x	-1.2%	-1.4%
CCN(CC)c1ccc2c(Cl)c(Br)c(=O)oc2c1	25.1µM*	x	u	u	10µM*
N#CC1=C(N)Oc2c(ccc3cccnc23)C1c1cccnc1 (stereo unspecified)	31.6µM*	-0.2%[57.5 µM]	15.1%	2.0%	20.3%
NCCC[C@@H](CC(=O)N[C@@H]1CCNC[C@H]1C(=O)N[C@H](CC(=O)N[C@@H](CCC(=O)O)CC(=O)O)Cc1ccccc1)NC(=O)C[C@H](CO)NC(=O)[C@@H]1CNCC[C@H]1N	31.6µM*	2.9%	x	x	x
O=C(O)C1=CC(=C(c2ccc(O)c(C(=O)O)c2)c2ccc(O)c(C(=O)O)c2)C=CC1=O	u	-1.9%	20µM*!	-3.3%	-1.1%
COC1=CC(=O)C(O)=C/C1=C\C=C\c1ccccc1	x	x	2.6%	x	x
CN1C2CC(OC(=O)C(CO)c3ccccc3)C[C@@H]1[C@H]1OC21 (stereo partly specified)	x	x	6.2%	x	x

Screening data from PubChem.
